Laboratory results reported in PubChem BioAssay (Tox21).
Records with an inconclusive call do not appear. Activity calls are given as the source filed them. Unless noted, calls come from the whole dose curve; as a rule, active = well fitted curve in the direction sought with a large enough effect in the repeat runs; inconclusive = weak or mixed curves; inactive = no such curve, though single readings can be large; an effect the other way counts as inactive or inconclusive.

Tests used:
[1] = biological target: Thyrotropin receptor (Homo sapiens) (UniProt P16473); experiment: qHTS assay to identify small molecule antagonists of the thyroid stimulating hormone receptor (TSHR) signaling pathway (AID 1259385; calls by dose curve; note: nearly all actives have a fitted effect of over 20% in size)
In short: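 TSHR-HEK293 cells were plated and held 18 h at 37C/5% CO2, then given compound plus Ro20-1724 and stimulated with TSH at 1.5 ng/mL final. After 30 min at room temperature, cAMP was detected with cAMP-d2/anti-cAMP-cryptate (1 h) by fluorescence.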

[2] = qHTS assay to identify small molecule agonists of the estrogen receptor alpha (ER-alpha) signaling pathway in the presence of an antagonist - cell viability counter screen (AID 1259386);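 note: series mostly up to about 92 µM; cells exposed to compounds for 22 h at 37 °C before the viability read; nearly all actives have a fitted effect of over 30% in size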
In short: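 Cell viability in VM7Luc4E2 cells (endogenous full-length ER-alpha) measured by CellTiter-Fluor fluorescence in the same wells as the luciferase screen. Cells pre-cultured 5 days in charcoal-stripped serum, then treated 22 h with compounds at 15 concentrations plus 10.0nM ICI-182,780.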

[3] = biological target: Progesterone receptor (Homo sapiens) (UniProt P06401); experiment: qHTS assay to identify small molecule agonists of the progesterone receptor (PR) signaling pathway (AID 1346784; calls by dose curve; note: nearly all actives have a fitted effect of over 30% in size)
In short: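 PR-UAS-bla HEK 293T cells (beta-lactamase reporter under UAS) in 2% charcoal-stripped FBS, dosed with 23 nL compound after 6 hr, incubated 16hr at 37C. LiveBLAzer B/G FRET substrate added, fluorescence read after 2 hours.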

[4] = biological target: Progesterone receptor (Homo sapiens) (UniProt P06401); experiment: qHTS assay to identify small molecule antagonists of the progesterone receptor (PR) signaling pathway (AID 1346795; active = well fitted inhibition curve with a large enough effect in the signal ratio in the repeat runs, not every such curve was filed as active; the % refers to the signal ratio)
In short: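 PR-UAS-bla HEK293T cells with beta-lactamase reporter under UAS control, in 2% charcoal-stripped FBS, treated with compounds plus 1 nM promegestone (R5020, final) for 16 hr at 37C. Read-out: FRET beta-lactamase substrate fluorescence after 2 hr at room temperature.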

[5] = qHTS assay to identify small molecule antagonists of the progesterone receptor (PR) signaling pathway - cell viability counter screen (AID 1346798); note: series mostly up to about 92 µM; nearly all actives have a fitted effect of over 50% in size
In short: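 PR-UAS-bla HEK293T cells, 3,000/well in 2% charcoal-stripped FBS medium, dosed with compounds plus R5020 agonist and incubated 16 h at 37C. Viability then measured in the same wells by CellTiter-Glo luminescence after 30 min at RT.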

[6] = qHTS assay to identify small molecule agonists of the progesterone receptor (PR) signaling pathway - cell viability counter screen (AID 1346799; calls by dose curve; note: nearly all actives have a fitted effect of over 45% in size)
In short: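 Counter screen in the PR-UAS-bla HEK293T wells (2% charcoal-stripped FBS, 16 h compound exposure at 37 C) after the bla read. CellTiter-Glo added, 30 min at room temperature, luminescence read as cell viability.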

[7] = qHTS assay to identify small molecule antagonists of the TGF-beta/Smad signaling pathway - cell viability counter screen (AID 1346824); note: nearly all actives have a fitted effect of over 50% in size
In short: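 SBE-bla HEK 293T cells were plated overnight at 37 C, then given compounds in DMSO plus TGF-beta1 (added as 0.25 ng/mL solution) for 5 hr. After the bla read, CellTiter-Glo was added to the same wells and luminescence read after 30 min at room temperature.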

[8] = qHTS assay to identify small molecule agonists of the TGF-beta/Smad signaling pathway - cell viability counter screen (AID 1346829); note: top concentration of the series differs between compounds; nearly all actives have a fitted effect of over 45% in size
In short: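 Compound-treated SBE-bla HEK 293T cells (5 hr, 37 C) were assessed for viability with CellTiter-Glo in parallel with the reporter read.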

[9] = qHTS assay to identify small molecule agonists of the TGF-beta/Smad signaling pathway (AID 1346859; active = well fitted activation curve with a large enough effect in the signal ratio in the repeat runs, not every such curve was filed as active; the % refers to the signal ratio; note: series mostly up to about 77 µM)
In short: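 SBE-bla HEK293T cells plated overnight, then compound exposure for 5 h at 37 C. Beta-lactamase reporter read with LiveBLAzer B/G FRET substrate after 2 h at room temperature, fluorescence at 405 nm excitation, 460/530 nm emission.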

[10] = biological target: Thyrotropin-releasing hormone receptor (Homo sapiens) (UniProt P34981); experiment: qHTS assay to identify small molecule antagonists of the thyrotropin-releasing hormone receptor (TRHR) signaling pathway (AID 1346877; active = well fitted inhibition curve with a large enough effect in the repeat runs, not every such curve was filed as active; note: series mostly up to about 51 µM)
In short: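 TRHR-expressing HEK293 cells loaded with calcium dye for 2 h at 37 C; compounds pre-incubated 5 min at room temperature before TRH challenge at 1 nM final. Intracellular calcium fluorescence read kinetically for 3 min; 15 concentrations in triplicate.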

[11] = biological target: Thyrotropin-releasing hormone receptor (Homo sapiens) (UniProt P34981); experiment: qHTS assay to identify small molecule agonists of the thyrotropin-releasing hormone receptor (TRHR) signaling pathway (AID 1346891; calls by dose curve; note: series mostly up to about 58 µM)
In short: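 HEK293 cells expressing TRHR plated 18 h at 37 C/5% CO2, calcium dye-loaded 2 h at 37 C, then compound added (agonist mode); kinetic calcium fluorescence read 3 min at 1 s intervals; 15 concentrations in triplicate.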

[12] = Caspase-3/7 induction in HepG2 cells by small molecules, qHTS assay (AID 1346978); note: nearly all actives have a fitted effect of over 15% in size
In short: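 Wild-type HepG2 cells (2,000/well) were settled 5 h at 37 C, 5% CO2, then exposed to compounds in DMSO for 17 h. Caspase-3/7 activity was read by luminescence 30 min after adding Caspase-Glo 3/7 reagent at room temperature.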

[13] = Caspase-3/7 induction in CHO-K1 cells by small molecules, qHTS cell viability counter screen (AID 1346979); note: nearly all actives have a fitted effect of over 35% in size
In short: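 Wild-type CHO-K1 cells (1,500/well) treated with compound after 5 h plating; after 16 h at 37C, viability read as CellTiter-Fluor fluorescence following 1 h reagent incubation, in the same wells as the caspase read.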

[14] = Caspase-3/7 induction in CHO-K1 cells by small molecules, qHTS assay (AID 1346980); note: nearly all actives have a fitted effect of over 15% in size
In short: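 Wild-type cells were seeded at 1,500 per well and settled 5 hr at 37 C, 5% CO2, then exposed to DMSO-dissolved compounds for 17 hr. Caspase-Glo 3/7 reagent was added, and luminescence was read after 30min at room temperature.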

[15] = Caspase-3/7 induction in HepG2 cells by small molecules, qHTS cell viability counter screen (AID 1346981); note: series mostly up to about 92 µM; nearly all actives have a fitted effect of over 30% in size
In short: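 Wild-type HepG2 cells, 2,000/well, settled 5 hr at 37 C, 5% CO2 before compound addition. Viability read by CellTiter-Fluor fluorescence, reagent added after 16 hr compound exposure, then 1 hr at 37C, in the same wells as the caspase read.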

[16] = biological target: Nuclear receptor subfamily 1 group I member 2 (Homo sapiens) (UniProt O75469); experiment: Human pregnane X receptor (PXR) small molecule agonists, qHTS assay (AID 1346982); note: nearly all actives have a fitted effect of over 35% in size
In short: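 PXR-Luc HepG2 reporter cells (CYP3A4-driven luciferase) in 5% charcoal-stripped FBS medium, plated 5 h before compound addition, then treated 24 h at 37C. Luciferase read by ONE-Glo luminescence after 30 min at room temperature.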

[17] = Human pregnane X receptor (PXR) small molecule agonists, qHTS cell viability counter screen (AID 1346977); note: nearly all actives have a fitted effect of over 50% in size
In short: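 PXR-Luc HepG2 cells (2,000/well, 5% charcoal-stripped FBS) preincubated 5 hr, then exposed to compounds 24 hr at 37 C. Viability read in the same wells by CellTiter-Fluor fluorescence, reagent added at 23 hr, 1 hr incubation.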

[18] = biological target: Nuclear receptor subfamily 1 group I member 2 (Rattus norvegicus) (UniProt Q9R1A7); experiment: Rat pregnane X receptor (rPXR) activation by small molecules, qHTS assay (AID 1346983); settings: rPXR luciferase reporter cells, One-Glo luminescence, 24 h; max activation: active compounds read high; note: nearly all actives have a fitted effect of over 20% in size
In short: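 Cell-based rPXR luciferase reporter assay, 2,000 cells per well, rested 5hr at 37 C before compound addition in DMSO, then 24 hr at 37 C. One-Glo reagent was added and luminescence read after 30 min at room temperature.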

[19] = biological target: Nuclear receptor subfamily 1 group I member 2 (Homo sapiens) (UniProt O75469); experiment: CYP3A4 induction through human pregnane X receptor (PXR) by small molecules, qHTS assay (AID 1346984); note: nearly all actives have a fitted effect of over 40% in size
In short: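 DPX-2 HepG2 cells carrying a PXR response element and CYP3A4-promoter luciferase construct, treated with compounds 24 hr at 37C. Then P450-Glo CYP3A4 Luciferin-IPA substrate (3uM final) for 3 hr at 37C, One-Glo added, luminescence read.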

[20] = biological target: Nuclear receptor subfamily 1 group I member 2 (Homo sapiens) (UniProt O75469); experiment: Human pregnane X receptor (PXR) activation by small molecules, qHTS assay (AID 1346985); note: nearly all actives have a fitted effect of over 40% in size
In short: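 DPX-2 cells (HepG2 co-transfected with a PXR response element and a CYP3A4-promoter luciferase construct) were seeded at 2,000 per well, rested 5 hr at 37C, then exposed to DMSO-dissolved compounds for 24 hr. Activation was read as luciferase luminescence.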
% is set by controls: 0 for no effect and ±100 for the full control effect.

Sequence of Thyrotropin receptor (Homo sapiens) (P16473 whole entry, looked up): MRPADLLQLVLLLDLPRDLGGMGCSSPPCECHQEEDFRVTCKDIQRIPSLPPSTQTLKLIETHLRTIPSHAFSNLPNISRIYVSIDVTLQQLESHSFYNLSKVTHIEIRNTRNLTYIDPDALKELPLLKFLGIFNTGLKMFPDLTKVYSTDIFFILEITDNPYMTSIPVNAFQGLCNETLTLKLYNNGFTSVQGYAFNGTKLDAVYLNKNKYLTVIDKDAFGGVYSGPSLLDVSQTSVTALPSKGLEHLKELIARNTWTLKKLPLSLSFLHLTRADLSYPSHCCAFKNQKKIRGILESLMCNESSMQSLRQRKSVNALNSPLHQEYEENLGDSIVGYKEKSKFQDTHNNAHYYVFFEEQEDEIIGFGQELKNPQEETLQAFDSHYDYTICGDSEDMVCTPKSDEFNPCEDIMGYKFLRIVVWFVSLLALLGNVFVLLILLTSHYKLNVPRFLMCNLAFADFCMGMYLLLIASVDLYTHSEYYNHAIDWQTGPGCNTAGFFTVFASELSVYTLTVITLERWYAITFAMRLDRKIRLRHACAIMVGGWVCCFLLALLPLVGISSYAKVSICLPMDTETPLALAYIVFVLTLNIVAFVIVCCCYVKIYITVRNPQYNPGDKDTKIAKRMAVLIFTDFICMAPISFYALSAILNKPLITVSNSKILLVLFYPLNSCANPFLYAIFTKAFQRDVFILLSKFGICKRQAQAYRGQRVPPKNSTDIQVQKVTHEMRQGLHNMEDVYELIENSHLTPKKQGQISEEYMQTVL
Sequence of Progesterone receptor (Homo sapiens) (P06401 whole entry, looked up): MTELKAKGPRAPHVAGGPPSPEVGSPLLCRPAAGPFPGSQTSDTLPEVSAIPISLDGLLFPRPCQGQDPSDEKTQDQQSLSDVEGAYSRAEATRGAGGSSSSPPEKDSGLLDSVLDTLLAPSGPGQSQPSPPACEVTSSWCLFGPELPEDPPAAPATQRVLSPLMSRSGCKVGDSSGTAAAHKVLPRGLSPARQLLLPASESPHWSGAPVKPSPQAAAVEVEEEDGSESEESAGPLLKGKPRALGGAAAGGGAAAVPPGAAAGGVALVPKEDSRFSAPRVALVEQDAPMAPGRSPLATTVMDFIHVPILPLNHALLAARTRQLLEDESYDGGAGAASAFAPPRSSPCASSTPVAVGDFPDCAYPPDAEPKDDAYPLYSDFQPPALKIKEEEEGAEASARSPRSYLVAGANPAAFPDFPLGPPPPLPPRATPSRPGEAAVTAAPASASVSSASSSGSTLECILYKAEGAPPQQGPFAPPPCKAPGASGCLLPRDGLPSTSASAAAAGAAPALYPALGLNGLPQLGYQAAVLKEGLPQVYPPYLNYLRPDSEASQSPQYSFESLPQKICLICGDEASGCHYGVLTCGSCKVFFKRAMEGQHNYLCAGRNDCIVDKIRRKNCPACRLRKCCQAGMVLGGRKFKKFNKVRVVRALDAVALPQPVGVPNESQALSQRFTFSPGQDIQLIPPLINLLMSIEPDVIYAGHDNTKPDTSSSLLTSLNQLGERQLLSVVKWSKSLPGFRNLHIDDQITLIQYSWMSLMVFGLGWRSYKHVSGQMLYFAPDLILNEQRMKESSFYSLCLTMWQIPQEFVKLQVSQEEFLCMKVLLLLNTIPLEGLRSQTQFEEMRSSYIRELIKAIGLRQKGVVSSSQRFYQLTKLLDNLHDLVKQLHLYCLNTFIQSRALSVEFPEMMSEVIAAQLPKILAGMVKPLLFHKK
Sequence of Nuclear receptor subfamily 1 group I member 2 (Homo sapiens) (O75469 whole entry, looked up): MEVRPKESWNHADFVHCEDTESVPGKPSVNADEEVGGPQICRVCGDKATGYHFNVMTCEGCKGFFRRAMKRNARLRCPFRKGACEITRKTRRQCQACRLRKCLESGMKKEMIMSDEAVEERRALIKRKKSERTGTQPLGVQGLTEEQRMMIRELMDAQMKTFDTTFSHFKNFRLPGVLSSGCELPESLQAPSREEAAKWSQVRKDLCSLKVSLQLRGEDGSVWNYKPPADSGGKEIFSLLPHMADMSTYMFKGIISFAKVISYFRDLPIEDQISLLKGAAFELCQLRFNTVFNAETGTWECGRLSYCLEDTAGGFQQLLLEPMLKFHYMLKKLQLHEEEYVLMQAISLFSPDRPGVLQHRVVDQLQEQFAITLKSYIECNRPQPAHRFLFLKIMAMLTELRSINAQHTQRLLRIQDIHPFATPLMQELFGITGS
Sequence of Thyrotropin-releasing hormone receptor (Homo sapiens) (P34981 whole entry, looked up): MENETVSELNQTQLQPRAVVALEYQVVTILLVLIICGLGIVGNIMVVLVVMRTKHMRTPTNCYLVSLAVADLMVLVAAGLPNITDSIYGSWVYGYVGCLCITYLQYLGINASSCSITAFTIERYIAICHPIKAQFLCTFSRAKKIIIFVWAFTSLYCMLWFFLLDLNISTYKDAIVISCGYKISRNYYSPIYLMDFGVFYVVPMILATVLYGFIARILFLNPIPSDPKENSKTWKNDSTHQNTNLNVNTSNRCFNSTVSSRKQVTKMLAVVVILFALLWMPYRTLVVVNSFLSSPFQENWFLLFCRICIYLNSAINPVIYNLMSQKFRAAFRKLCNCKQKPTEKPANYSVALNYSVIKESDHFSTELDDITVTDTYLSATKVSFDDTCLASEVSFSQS
Sequence of Nuclear receptor subfamily 1 group I member 2 (Rattus norvegicus) (Q9R1A7 whole entry, looked up): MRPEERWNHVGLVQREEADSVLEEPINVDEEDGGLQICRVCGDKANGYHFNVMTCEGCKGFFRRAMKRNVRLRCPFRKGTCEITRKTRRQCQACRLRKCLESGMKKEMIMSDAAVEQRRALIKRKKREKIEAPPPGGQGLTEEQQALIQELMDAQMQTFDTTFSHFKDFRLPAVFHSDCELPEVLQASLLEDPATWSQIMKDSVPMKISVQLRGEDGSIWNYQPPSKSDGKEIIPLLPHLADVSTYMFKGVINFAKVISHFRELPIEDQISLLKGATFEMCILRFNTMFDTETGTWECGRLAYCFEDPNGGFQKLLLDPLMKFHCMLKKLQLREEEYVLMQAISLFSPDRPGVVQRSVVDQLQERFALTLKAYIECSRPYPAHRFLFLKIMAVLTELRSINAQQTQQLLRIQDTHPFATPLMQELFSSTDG

CC(=O)c1ccc(C)cc1
inactive: Potency [1] | outcome [2] | Potency [3] | Potency [4] | Potency [5] | Potency [6] | outcome [7] | outcome [8] | outcome [9] | outcome [10] | outcome [11] | outcome [12] | Potency [13] | outcome [14] | outcome [15] | Potency [16]

c1ccc2cnncc2c1
inactive: Potency [1] | outcome [2] | Potency [3] | Potency [4] | Potency [5] | Potency [6] | outcome [7] | outcome [8] | outcome [9] | outcome [11] | Potency [17] | outcome [12] | Potency [13] | outcome [14] | outcome [15] | Potency [16]

CCCOCC(C)OCC(C)O (stereo not drawn)
inactive: Potency [1] | outcome [2] | Potency [3] | Potency [4] | Potency [5] | Potency [6] | outcome [7] | outcome [8] | outcome [9] | outcome [11] | Potency [17] | outcome [12] | Potency [13] | outcome [14] | outcome [15]

COc1cccc(OC)c1
inactive: Potency [1] | outcome [2] | Potency [3] | Potency [4] | Potency [5] | Potency [6] | outcome [7] | outcome [8] | outcome [9] | outcome [10] | outcome [11] | outcome [12] | Potency [13] | outcome [14] | outcome [15] | Potency [16]

CC(C)(C)OC(=O)N1C[C@@H](F)C[C@H]1C(=O)O
inactive: Potency [1] | outcome [2] | Potency [3] | Potency [4] | Potency [5] | Potency [6] | outcome [7] | outcome [8] | outcome [9] | outcome [10] | outcome [11] | outcome [12] | outcome [14] | Potency [16]

CC(=O)CCc1ccc(O)cc1
inactive: Potency [1] | outcome [2] | Potency [3] | Potency [4] | Potency [5] | Potency [6] | outcome [7] | outcome [8] | outcome [9] | outcome [11] | Potency [17] | outcome [12] | Potency [13] | outcome [14] | outcome [15] | Potency [16]

Cn1cnc2c(=O)[nH]c(N)nc21
inactive: Potency [1] | outcome [2] | Potency [3] | Potency [4] | Potency [5] | Potency [6] | outcome [7] | outcome [8] | outcome [9] | outcome [12] | Potency [13] | outcome [14] | Potency [16]

Nc1nc(F)nc2c1ncn2[C@@H]1O[C@H](CO)[C@@H](O)[C@@H]1O
inactive: Potency [1] | outcome [2] | Potency [3] | Potency [4] | Potency [5] | Potency [6] | outcome [7] | outcome [8] | outcome [9] | outcome [12] | Potency [13] | outcome [14] | outcome [15] | Potency [16] | max activation [18] -2.35% | Potency [19] | Potency [20]
